What is called AC50 is the concentration at which the activity in the assay is half-maximal.

The record followed here is PubChem BioAssay (EPA / NIEHS).

Inconclusive results are not listed. Active and inactive are the calls of the source. Rule for the calls, unless noted: active = hit-call score of the fitted dose curve at least 0.9, where 1 is the maximum; inactive = score below 0.9.

Assay [1] is described as follows: ATG_CMV_CIS: Attagene CIS-FACTORIAL HepG2 Assay for human CMV (Internal Marker) (AID 2282928).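 Note: endpoint acts as a background internal control marker rather than a target.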 Particulars: HepG2 CMV promoter reporter, transcription factor profiling; actives raise or lower the signal. Put shortly:
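Endogenous transcription factor activity read in HepG2 via transfected cis-promoter reporter units. After 24 h dosing, reporter mRNA measured by RT-PCR/capillary electrophoresis; gain or loss of signal fit relative to DMSO.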

Assay [2] can be described thus: ATG_DR4_LXR_CIS: Attagene CIS-FACTORIAL HepG2 Assay for human Liver X Receptor (LXR), DR4 submotif (AID 2282929). The following applies: HepG2 Attagene DR4 cis-reporter, mRNA transcription; actives raise or lower the signal. The procedure, abridged:
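Transiently transfected HepG2 liver cells; cis-regulated reporters; 24 h dosing. RT-PCR plus CE read-out of reporter mRNA. DMSO baseline, bidirectional curve fitting.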

Assay [3] can be described thus: ATG_AP_2_CIS: Attagene CIS-FACTORIAL HepG2 Assay for human Activator Protein 2 (AP-2) (AID 2282932). Particulars: HepG2 AP-2 cis-reporter, Attagene transcription factor profiling; actives raise or lower the signal. The procedure, abridged: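 HepG2 cells were transiently transfected with multiple cis-promoter reporter transcription units and dosed for 24 h. Reporter mRNA was measured by RT-PCR with capillary electrophoresis fluorescence; bidirectional fits relative to DMSO baseline.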

Assay [4] has as its target Transcription factor E2F1 (Homo sapiens) (UniProt Q01094). Description: ATG_E2F_CIS: Attagene CIS-FACTORIAL HepG2 Assay for human E2F Transcription Factor 1 (AID 2282935). The following applies: HepG2 Attagene cis-reporter, E2F reporter RNA transcripts; actives raise or lower the signal. Put shortly: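 HepG2 cells transiently transfected with multiplexed cis-element reporter units, dosed for 24 h. Reporter mRNA measured by RT-PCR, 6-FAM primer-extension labeling, HpaI digestion and capillary electrophoresis; bidirectional fit versus DMSO baseline.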

A short description of assay [5]: ATG_M_61_CIS: Attagene CIS-FACTORIAL HepG2 Assay for M61 Transcription Factor (Internal Marker) (AID 2282937). The following applies: HepG2 Attagene CIS-FACTORIAL M61 internal marker reporter; actives raise or lower the signal. The procedure, abridged: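 Multiplexed reporter mRNA assay, HepG2 human hepatoma cells, 24 h treatment. Signal: FAM-labelled, HpaI-digested RT-PCR fragments by CE. Fit: bidirectional, baseline DMSO.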

Assay [6] in a line: ATG_EGR_CIS: Attagene CIS-FACTORIAL HepG2 Assay for human Early Growth Response 1 (EGR1) (AID 2282938). The following applies: HepG2 Attagene CIS-FACTORIAL EGR reporter mRNA; actives raise or lower the signal. Put shortly:
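Multiplexed cis-reporter system in human hepatoma HepG2 cells, transiently transfected. Cells are dosed for 24 h; reporter transcripts are amplified, fluorescently tagged and sized by capillary electrophoresis, with DMSO as negative control.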

Assay [7] can be described thus: ATG_Ets_CIS: Attagene CIS-FACTORIAL HepG2 Assay for human Erythroblast Transformation Specific (ETS) (AID 2282941). Particulars: HepG2 ETS cis-reporter transcription, actives raise or lower the signal. The procedure, abridged: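 Steps: transfect HepG2 with multiple reporter units; treat compound 24 h; isolate RNA, DNase-treat, reverse-transcribe; PCR-amplify, label with 6-FAM, digest with HpaI; separate by capillary electrophoresis. Activity fitted both directions versus DMSO.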

In assay [8] the target is Hepatocyte nuclear factor 3-beta (Homo sapiens) (UniProt Q9Y261). Description: ATG_FoxA2_CIS: Attagene CIS-FACTORIAL HepG2 Assay for human Forkhead box A2 (FOXA2) (AID 2282942). Particulars: HepG2 cis-reporter transcription factor activity, 24 h; actives raise or lower the signal. The procedure, abridged: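 Multiplexed cis-element reporter assay in transiently transfected HepG2. Twenty-four hours post-dosing, RNA was reverse-transcribed, amplified, FAM-labelled, HpaI-digested and separated by CE. Activity gain or loss relative to DMSO.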
Chain of Hepatocyte nuclear factor 3-beta (Homo sapiens) (Q9Y261 whole entry, looked up): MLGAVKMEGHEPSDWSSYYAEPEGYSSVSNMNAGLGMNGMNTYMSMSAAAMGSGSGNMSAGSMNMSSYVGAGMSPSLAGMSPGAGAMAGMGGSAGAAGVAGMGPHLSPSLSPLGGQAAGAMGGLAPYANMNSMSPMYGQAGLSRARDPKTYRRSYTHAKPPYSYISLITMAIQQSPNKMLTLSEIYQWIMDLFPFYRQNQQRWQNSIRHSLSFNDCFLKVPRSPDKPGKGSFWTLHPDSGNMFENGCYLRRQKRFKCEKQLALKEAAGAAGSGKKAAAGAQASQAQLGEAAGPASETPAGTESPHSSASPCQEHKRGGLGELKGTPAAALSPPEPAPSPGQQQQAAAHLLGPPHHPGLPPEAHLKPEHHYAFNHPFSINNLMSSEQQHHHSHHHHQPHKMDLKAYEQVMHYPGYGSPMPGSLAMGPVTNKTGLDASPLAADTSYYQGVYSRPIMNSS

A short description of assay [9]: ATG_FoxO_CIS: Attagene CIS-FACTORIAL HepG2 Assay for human Forkhead box O (FoxO) (AID 2282943). Particulars: HepG2 Attagene cis-reporter, FoxO element, mRNA; actives raise or lower the signal. Put shortly: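 24 h chemical exposure, HepG2 with transient cis-MRTU transfection. RNA extraction, oligo(dT) RT, reporter-specific PCR, primer-extension labelling, HpaI digestion, CE fragment analysis; bidirectional fit, DMSO baseline.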

Assay [10] can be described thus: ATG_GATA_CIS: Attagene CIS-FACTORIAL HepG2 Assay for human GATA Binding Protein (AID 2282944). Particulars: HepG2 GATA cis-element reporter, Attagene multiplex mRNA; actives raise or lower the signal. The procedure, abridged: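 Endogenous transcription factor activity was captured through cis-promoter-driven reporters in transfected HepG2 cells. After 24 h exposure, reporter transcripts were quantified by RT-PCR with fluorescent capillary electrophoresis, and responses fitted both directions against DMSO.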

A short description of assay [11]: ATG_ISRE_CIS: Attagene CIS-FACTORIAL HepG2 Assay for human Interferon Regulatory Factor 1 (IRF1) binding to an Interferon-Stimulated Response Element (ISRE) (AID 2282948). Particulars: HepG2 ISRE cis-reporter (Attagene), mRNA transcription readout; actives raise or lower the signal. The procedure, abridged:
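Transfected HepG2 (multiple reporter transcription units, cis elements) dosed 24 h. RNA → oligo(dT) RT → PCR → 6-FAM primer extension → HpaI → CE. DMSO = negative control/baseline.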

Assay [12] in a line: ATG_M_32_CIS: Attagene CIS-FACTORIAL HepG2 Assay for M32 Transcription Factor (Internal Marker) (AID 2282949).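 Note: background control marker of the multiplexed CIS panel rather than a real target.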 Particulars: HepG2 Attagene cis-factorial M32 reporter, mRNA; actives raise or lower the signal. The procedure, abridged: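 Internal background marker read-out: RT-PCR/capillary electrophoresis fluorescence of reporter transcripts from transiently transfected HepG2 cells after 24 h chemical exposure. Activity fitted bidirectionally relative to DMSO negative control.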

For assay [13], the target named is Hepatocyte nuclear factor 6 (Homo sapiens) (UniProt Q9UBC0). Briefly: ATG_HNF6_CIS: Attagene CIS-FACTORIAL HepG2 Assay for human Hepatocyte Nuclear Factor 6 (HNF6) (AID 2282952). Particulars: HepG2 Attagene cis-factorial HNF6 reporter transcription; actives raise or lower the signal. Put shortly:
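HepG2, transient MRTU transfection (cis promoters); 24 h chemical exposure; total RNA → oligo(dT) RT → PCR → 6-FAM labelling → HpaI cut → CE; bidirectional fit vs DMSO.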

The target in assay [14] is Heat shock factor protein 1 (Homo sapiens) (UniProt Q00613). Briefly: ATG_HSE_CIS: Attagene CIS-FACTORIAL HepG2 Assay for human Heat Shock Transcription Factor 1 (HSE) (AID 2282953). Particulars: HepG2 HSE cis-reporter, Attagene RNA transcription; actives raise or lower the signal. The procedure, abridged: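 Cells were transfected with cis-element-driven reporter constructs, dosed for 24 h, then total RNA was reverse-transcribed and reporter cDNA amplified, FAM-labelled and digested with HpaI. Fragments were resolved by capillary electrophoresis; gain or loss was fitted against DMSO.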
Chain of Heat shock factor protein 1 (Homo sapiens) (Q00613 whole entry, looked up, the tested form may be a part): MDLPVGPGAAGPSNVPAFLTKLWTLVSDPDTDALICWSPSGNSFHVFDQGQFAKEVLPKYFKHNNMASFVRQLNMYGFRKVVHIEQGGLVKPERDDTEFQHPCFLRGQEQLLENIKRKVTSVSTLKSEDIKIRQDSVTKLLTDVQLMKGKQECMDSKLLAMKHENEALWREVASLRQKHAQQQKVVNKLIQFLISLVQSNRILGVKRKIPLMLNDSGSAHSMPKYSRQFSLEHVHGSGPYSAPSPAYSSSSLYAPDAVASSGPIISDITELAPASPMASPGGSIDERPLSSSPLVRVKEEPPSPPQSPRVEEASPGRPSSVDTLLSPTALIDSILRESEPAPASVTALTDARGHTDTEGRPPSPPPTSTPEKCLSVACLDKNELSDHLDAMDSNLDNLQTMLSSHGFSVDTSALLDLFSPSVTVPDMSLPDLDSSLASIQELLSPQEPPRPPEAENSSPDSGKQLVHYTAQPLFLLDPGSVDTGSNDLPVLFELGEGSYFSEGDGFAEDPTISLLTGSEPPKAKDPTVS

Assay [15] in a line: ATG_MRE_CIS: Attagene CIS-FACTORIAL HepG2 Assay for human Metal Responsive Element (MRE) (AID 2282954). The following applies: HepG2 MRE cis-reporter transcription, Attagene multiplex; actives raise or lower the signal. Put shortly: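 HepG2 cells transiently transfected with multiple cis-element reporter units measure endogenous MTF1-driven transcription. After 24 h compound exposure, reporter mRNA is quantified by RT-PCR with 6-FAM labelling, HpaI digestion and capillary electrophoresis; bidirectional fits versus DMSO.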

The target in assay [16] is Paired box protein Pax-6 (Homo sapiens) (UniProt P26367). Briefly: ATG_Pax6_CIS: Attagene CIS-FACTORIAL HepG2 Assay for human Paired Box 6 (PAX6) (AID 2282956). The following applies: HepG2 CIS-FACTORIAL PAX6 reporter transcription, RNA readout; actives raise or lower the signal. The procedure, abridged:
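Transient MRTU transfection of HepG2 → compound exposure 24 h → TriZol RNA, oligo(dT) RT → PCR, 6-FAM primer extension, HpaI cut → capillary electrophoresis; activity fitted both directions against DMSO.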

The nature of assay [17]: ATG_PXRE_CIS: Attagene CIS-FACTORIAL HepG2 Assay for human Pregnane X Receptor Element (PXRE) (AID 2282957). Particulars: HepG2 Attagene CIS-FACTORIAL PXRE reporter, mRNA; actives raise or lower the signal. The procedure, abridged: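 Transfect HepG2 with MRTUs (cis promoter elements); dose chemical, incubate 24 h; isolate RNA, RT with oligo(dT), PCR, 6-FAM label, HpaI cut, CE. Gain/loss fit vs DMSO.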

Assay [18] in a line: ATG_Sox_CIS: Attagene CIS-FACTORIAL HepG2 Assay for human SRY-box transcription factor (SOX) (AID 2282960). The following applies: HepG2 Attagene cis-factorial SOX reporter, mRNA; actives raise or lower the signal. Put shortly: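 Fluorescence-labelled cDNA fragments from reporter transcripts, sized by CE, give the signal. Cells: HepG2, transiently transfected with cis-regulated reporter units. Exposure 24 h; DMSO negative control; bidirectional curve fitting.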

Assay [19] is described as follows: ATG_SREBP_CIS: Attagene CIS-FACTORIAL HepG2 Assay for human Sterol Regulatory Element Binding (SREBP) (AID 2282962). The following applies: HepG2 Attagene cis-factorial SREBP reporter, mRNA; actives raise or lower the signal. Put shortly: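 Transfected HepG2 (cis-regulated reporter library, endogenous TFs) → compound 24 h → total RNA → oligo(dT) RT → reporter-specific PCR → FAM primer extension, HpaI cut → CE fluorescence. Fit bidirectional vs DMSO.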

Assay [20] has as its target Androgen receptor (Homo sapiens) (UniProt P10275). Briefly: ATG_AR_TRANS: Attagene TRANS-FACTORIAL HepG2 Assay for human Androgen Receptor (AR) (AID 2282973; active = hit-call score of the fitted dose curve at least 0.9, where 1 is the maximum). The following applies: HepG2 Attagene TRANS-FACTORIAL AR reporter transcription. The procedure, abridged:
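Steps: transfect HepG2 with multiple GAL4-UAS reporter transcription units (TRANS format, exogenous NR-Gal4 protein); dose 24 h; isolate RNA, reverse-transcribe, PCR-amplify, FAM-label, HpaI-digest; resolve by capillary electrophoresis. Positive direction vs DMSO.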

Chain of Hepatocyte nuclear factor 6 (Homo sapiens) (Q9UBC0 whole entry, looked up): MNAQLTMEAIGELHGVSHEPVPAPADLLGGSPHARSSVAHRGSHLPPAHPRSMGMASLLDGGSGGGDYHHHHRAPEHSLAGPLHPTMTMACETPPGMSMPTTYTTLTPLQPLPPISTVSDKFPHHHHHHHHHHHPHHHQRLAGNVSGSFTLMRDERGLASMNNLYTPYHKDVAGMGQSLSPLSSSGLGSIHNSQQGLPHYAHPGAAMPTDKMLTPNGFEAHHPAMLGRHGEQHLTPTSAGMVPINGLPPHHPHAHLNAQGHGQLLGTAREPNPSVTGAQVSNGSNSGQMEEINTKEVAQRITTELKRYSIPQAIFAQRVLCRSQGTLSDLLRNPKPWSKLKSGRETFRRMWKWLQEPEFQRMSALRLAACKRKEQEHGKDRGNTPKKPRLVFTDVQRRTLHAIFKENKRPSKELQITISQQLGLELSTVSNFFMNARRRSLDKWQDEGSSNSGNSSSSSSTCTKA
Chain of Paired box protein Pax-6 (Homo sapiens) (P26367 whole entry, looked up): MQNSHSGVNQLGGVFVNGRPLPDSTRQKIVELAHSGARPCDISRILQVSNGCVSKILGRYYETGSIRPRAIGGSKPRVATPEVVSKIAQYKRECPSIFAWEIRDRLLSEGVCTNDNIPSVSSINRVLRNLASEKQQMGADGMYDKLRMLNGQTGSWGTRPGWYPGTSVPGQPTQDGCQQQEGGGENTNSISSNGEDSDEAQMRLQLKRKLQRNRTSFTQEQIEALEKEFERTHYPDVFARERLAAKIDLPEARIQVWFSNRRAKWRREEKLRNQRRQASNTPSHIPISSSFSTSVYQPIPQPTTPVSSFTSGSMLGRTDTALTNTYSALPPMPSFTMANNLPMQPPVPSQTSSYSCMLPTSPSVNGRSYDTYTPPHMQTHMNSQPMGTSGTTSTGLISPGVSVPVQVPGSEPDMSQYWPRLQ
Chain of Transcription factor E2F1 (Homo sapiens) (Q01094 whole entry, looked up): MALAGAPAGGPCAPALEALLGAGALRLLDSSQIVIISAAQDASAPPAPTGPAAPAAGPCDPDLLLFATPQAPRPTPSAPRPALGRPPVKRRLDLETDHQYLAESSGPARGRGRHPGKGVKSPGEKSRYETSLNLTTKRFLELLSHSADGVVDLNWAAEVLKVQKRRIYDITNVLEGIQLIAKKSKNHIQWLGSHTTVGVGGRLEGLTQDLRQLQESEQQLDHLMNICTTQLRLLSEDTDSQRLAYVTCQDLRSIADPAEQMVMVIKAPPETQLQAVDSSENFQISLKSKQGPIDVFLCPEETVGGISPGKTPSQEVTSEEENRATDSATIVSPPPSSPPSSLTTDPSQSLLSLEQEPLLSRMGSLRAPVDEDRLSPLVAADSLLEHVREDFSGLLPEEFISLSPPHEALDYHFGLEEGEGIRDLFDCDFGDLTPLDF
Chain of Androgen receptor (Homo sapiens) (P10275 whole entry, looked up, the tested form may be a part): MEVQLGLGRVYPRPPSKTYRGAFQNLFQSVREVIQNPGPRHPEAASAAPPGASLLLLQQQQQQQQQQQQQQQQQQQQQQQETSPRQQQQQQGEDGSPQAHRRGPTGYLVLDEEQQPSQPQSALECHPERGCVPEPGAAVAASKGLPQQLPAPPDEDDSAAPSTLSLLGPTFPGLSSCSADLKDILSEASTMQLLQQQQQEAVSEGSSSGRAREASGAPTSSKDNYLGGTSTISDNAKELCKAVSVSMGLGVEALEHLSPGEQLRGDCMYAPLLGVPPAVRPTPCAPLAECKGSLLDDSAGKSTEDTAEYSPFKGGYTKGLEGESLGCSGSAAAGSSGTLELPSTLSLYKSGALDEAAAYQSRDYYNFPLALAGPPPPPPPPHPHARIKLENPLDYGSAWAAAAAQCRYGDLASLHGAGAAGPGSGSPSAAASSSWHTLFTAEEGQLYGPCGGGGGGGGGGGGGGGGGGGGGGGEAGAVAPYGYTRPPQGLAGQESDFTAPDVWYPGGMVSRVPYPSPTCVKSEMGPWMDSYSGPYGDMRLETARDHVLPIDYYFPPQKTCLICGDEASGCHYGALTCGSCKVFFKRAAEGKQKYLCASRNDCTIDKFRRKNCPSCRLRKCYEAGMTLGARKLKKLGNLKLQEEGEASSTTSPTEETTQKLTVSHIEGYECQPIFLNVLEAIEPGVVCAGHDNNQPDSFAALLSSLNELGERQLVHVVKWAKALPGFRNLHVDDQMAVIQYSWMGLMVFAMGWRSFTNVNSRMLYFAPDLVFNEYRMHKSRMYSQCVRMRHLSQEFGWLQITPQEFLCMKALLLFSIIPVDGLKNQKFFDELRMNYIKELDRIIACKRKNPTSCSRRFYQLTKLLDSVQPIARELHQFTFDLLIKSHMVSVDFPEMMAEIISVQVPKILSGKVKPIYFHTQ

Take `O=[N+]([O-])C=Cc1ccccc1`: the call in [1], in assay [4], in [5], in [7], in assay [12] and in assay [13] was inactive. Moreover, the compound was called inactive in assay [19]. The AC50 in assay [2] is 29.6 µM (active); in assay [3], 21.4 µM (active); in assay [6], 14.4 µM (active); in [8], 22.7 µM (active); in assay [9] it was 33.4 µM (active); in [10], 22.1 µM (active). Also, the AC50 is 27.6 µM (active) in [11]; 11.4 µM (active) in assay [14]; 13.3 µM (active) in assay [15]; 21.1 µM (active) in [16]; 56.8 µM (active) in assay [17]; 20.1 µM (active) in assay [18].

On to `C[C@]12CC[C@H]3[C@@H](CC[C@@]45O[C@@H]4C(O)=C(C#N)C[C@]35C)[C@@H]1CC[C@@H]2O`, for which the AC50 in assay [1] is 100 µM (active); in assay [6], 63.3 µM (active); in [11], 100 µM (active); in assay [15] it was 62.1 µM (active); in assay [16], 44.2 µM (active); in assay [17], 27.2 µM (active). Further, the compound was classed as inactive in assay [2], in assay [3], in assay [4], in [5], in assay [7] and in assay [8]. The call in assay [9], in assay [10], in [12], in assay [13], in [14] and in assay [18] was inactive. For the same compound, the result in assay [19] was inactive.

Turning to `CC(C)(c1cc(Cl)c(O)c(Cl)c1)c1cc(Cl)c(O)c(Cl)c1`, the AC50 in assay [1] was 8 µM (active); in [2] it was 33.4 µM (active); in assay [6], 52.8 µM (active); in assay [11], 47.2 µM (active); in assay [14] it was 56.5 µM (active); in assay [15], 58.4 µM (active). In assay [16], the AC50 was 52.3 µM (active). Also, the outcome in [3], in assay [4], in assay [5], in assay [7], in assay [8] and in assay [9] was inactive. The result in [10], in assay [12], in [13], in [17], in [18] and in assay [19] was inactive.

As for `O=C=Nc1ccccc1`, the outcome in assay [1], in [2], in assay [3], in assay [4], in [5] and in assay [6] was inactive. Besides, the result in [7], in assay [8], in [9], in assay [10], in assay [11] and in assay [12] was inactive. Moreover, the call in assay [13], in [14], in assay [15], in [16], in assay [18] and in [19] was inactive. The AC50 in assay [17] is 11.7 µM (active).

Take `CN(N=O)c1ccccc1`: the result in assay [1], in assay [2], in [3], in assay [4], in [5] and in assay [6] was inactive. For the same compound, the compound was called inactive in assay [7], in assay [8], in assay [9], in assay [10], in assay [11] and in assay [12]. The compound was called inactive in assay [13], in [14], in assay [15], in assay [16], in assay [17] and in [18]. The result in [19] was inactive.

Consider `CCCCCC(=O)O`, for which the result in assay [20] was inactive.
